Data reported in PubChem BioAssay (EPA / NIEHS).
Active and inactive are the calls of the source. How the source made its calls: active means hit-call score of the fitted dose curve at least 0.9, where 1 is the maximum; inactive means score below 0.9.

Assays:
[1] = read-out: Vascular endothelial growth factor receptor 2 (Homo sapiens) (UniProt P35968); experiment: BSK_4H_VEGFRII: BioMAP Diversity Plus: 4H Assay for Vascular endothelial growth factor receptor 2 (VEGFR2) Biomarker Activity (AID 2283031); conditions: primary human endothelial cells (HUVEC); actives raise or lower the signal
Method in brief: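 ELISA read-out of VEGFRII in primary human umbilical vein endothelium, taken 24 h after chemical treatment. Responses are expressed relative to DMSO, with bidirectional fitting.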

[2] = read-out: Human Leukocyte Antigen - DR isotype (HLADR), HLA-DRA (gene 3122); experiment: BSK_BE3C_HLADR: BioMAP Diversity Plus: BE3C Assay for Human Leukocyte Antigen - DR isotype (HLADR) Biomarker Activity (AID 2283032); conditions: primary human bronchial epithelial cells; actives raise or lower the signal
Method in brief: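 Human primary bronchial epithelial cells in the BE3C system were exposed to chemicals for 24 h, after which HLA-DR levels were quantified by ELISA. Activity was fitted bidirectionally, gain or loss of signal, against DMSO as negative control and baseline.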

[3] = read-out: Vascular cell adhesion molecule 1 (VCAM1), VCAM1 (gene 7412); experiment: BSK_4H_VCAM1: BioMAP Diversity Plus: 4H Assay for Vascular cell adhesion molecule 1 (VCAM1) Biomarker Activity (AID 2283033); conditions: primary human endothelial cells (HUVEC); actives raise or lower the signal
Method in brief: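 Primary human umbilical vein endothelial cells were exposed to chemicals for 24 h, after which VCAM-1 was quantified by ELISA. Responses were fitted bidirectionally against DMSO as negative control and activity baseline.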

[4] = read-out: Interferon-gamma inducible Protein 10 (IP10), CXCL10 (gene 3627); experiment: BSK_BE3C_IP10: BioMAP Diversity Plus: BE3C Assay for Interferon-gamma inducible Protein 10 (IP10) Biomarker Activity (AID 2283034); conditions: primary human bronchial epithelial cells; actives raise or lower the signal
Method in brief: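 Human primary bronchial epithelial cells were exposed to chemicals for 24 hours, after which IP-10 levels were measured by ELISA. Data were fitted bidirectionally against DMSO, which served as the negative control and activity baseline.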

[5] = read-out: Monokine induced gamma interferon (MIG), CXCL9 (gene 4283); experiment: BSK_BE3C_MIG: BioMAP Diversity Plus: BE3C Assay for Monokine induced gamma interferon (MIG) Biomarker Activity (AID 2283035); conditions: primary human bronchial epithelial cells; actives raise or lower the signal
Method in brief: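 MIG level was determined by ELISA after 24 h chemical treatment of primary human bronchial epithelial cells. Values were fitted bidirectionally with DMSO as the negative control and activity baseline.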

[6] = read-out: Transforming growth factor beta 1 (TGFb1), TGFB1 (gene 7040); experiment: BSK_BE3C_TGFb1: BioMAP Diversity Plus: BE3C Assay for Transforming growth factor beta 1 (TGFb1) Biomarker Activity (AID 2283036); conditions: primary human bronchial epithelial cells; actives raise or lower the signal
Method in brief: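 Human primary bronchial epithelial cells (BE3C system) were dosed with chemical and TGF-b1 levels measured by ELISA at 24 h. Activity was fitted bidirectionally relative to DMSO negative control as baseline.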

[7] = read-out: Plasminogen activator inhibitor-1 (PAI1), SERPINE1 (gene 5054); experiment: BSK_BE3C_PAI1: BioMAP Diversity Plus: BE3C Assay for Plasminogen activator inhibitor-1 (PAI1) Biomarker Activity (AID 2283037); conditions: primary human bronchial epithelial cells; actives raise or lower the signal
Method in brief: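 Human primary bronchial epithelial cells were exposed to chemical for 24 h, then PAI-1 was quantified by ELISA. Activity was fitted bidirectionally relative to the DMSO negative control baseline.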

[8] = read-out: urokinase plasminogen activator (uPA), PLAU (gene 5328); experiment: BSK_BE3C_uPA: BioMAP Diversity Plus: BE3C Assay for urokinase plasminogen activator (uPA) Biomarker Activity (AID 2283038); conditions: primary human bronchial epithelial cells; actives raise or lower the signal
Method in brief: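 Bronchial epithelial cells (human, primary); chemical 24 h; uPA by ELISA; bidirectional fit vs DMSO. SRB (0.1%, after 10% TCA fixation, 560 nm) in parallel cultures for cytotoxicity.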

[9] = read-out: Interleukin-6 (IL6), IL6 (gene 3569); experiment: BSK_CASM3C_IL6: BioMAP Diversity Plus: CASM3C Assay for Interleukin-6 (IL6) Biomarker Activity for (AID 2283040); conditions: primary human coronary artery smooth muscle cells; actives raise or lower the signal
[10] = read-out: Interleukin-8 (IL8), CXCL8 (gene 3576); experiment: BSK_CASM3C_IL8: BioMAP Diversity Plus: CASM3C Assay for Interleukin-8 (IL8) Biomarker Activity (AID 2283042); conditions: primary human coronary artery smooth muscle cells; actives raise or lower the signal;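 further: IL-8 protein level quantified by ELISA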
[11] = read-out: Human Leukocyte Antigen - DR isotype (HLADR), HLA-DRA (gene 3122); experiment: BSK_CASM3C_HLADR: BioMAP Diversity Plus: CASM3C Assay for Human Leukocyte Antigen - DR isotype (HLADR) Biomarker Activity (AID 2283043); conditions: primary human coronary artery smooth muscle cells; actives raise or lower the signal;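 further: cell-surface HLA-DR protein level quantified by ELISA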
[12] = read-out: Macrophage colony-stimulating factor (MCSF), CSF1 (gene 1435); experiment: BSK_CASM3C_MCSF: BioMAP Diversity Plus: CASM3C Assay for Macrophage colony-stimulating factor (MCSF) Biomarker Activity (AID 2283044); conditions: primary human coronary artery smooth muscle cells; actives raise or lower the signal;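 further: M-CSF protein amount quantified by ELISA after 24 h exposure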
[13] = read-out: Low-density lipoprotein receptor (LDLR), LDLR (gene 3949); experiment: BSK_CASM3C_LDLR: BioMAP Diversity Plus: CASM3C Assay for Low-density lipoprotein receptor (LDLR) Biomarker Activity (AID 2283045); conditions: primary human coronary artery smooth muscle cells; actives raise or lower the signal;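 further: LDLR protein level on the cell surface quantified by ELISA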
[14] = read-out: Monocyte Chemoattractant Protein-1 (MCP1), CCL2 (gene 6347); experiment: BSK_CASM3C_MCP1: BioMAP Diversity Plus: CASM3C Assay for Monocyte Chemoattractant Protein-1 (MCP1) Biomarker Activity (AID 2283046); conditions: primary human coronary artery smooth muscle cells; actives raise or lower the signal;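 further: MCP-1 level quantified by ELISA 24 h after dosing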
[15] = BSK_CASM3C_Proliferation: Cell Proliferation Assessment in the BioMAP Diversity Plus: CASM3C Assay (AID 2283047); conditions: primary human coronary artery smooth muscle cells;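 further: sulforhodamine B total protein stain as relative cell number at 560 nm; sub-confluent cells exposed 48 h before staining; fitted both ways against DMSO so gain or loss of cell number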
[16] = read-out: Monokine induced gamma interferon (MIG), CXCL9 (gene 4283); experiment: BSK_CASM3C_MIG: BioMAP Diversity Plus: CASM3C Assay for Monokine induced gamma interferon (MIG) Biomarker Activity (AID 2283048); conditions: primary human coronary artery smooth muscle cells; actives raise or lower the signal;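 further: MIG protein level measured by ELISA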
[17] = read-out: serum amyloid A (SAA), SAA1 (gene 6288); experiment: BSK_CASM3C_SAA: BioMAP Diversity Plus: CASM3C Assay for serum amyloid A (SAA) Biomarker Activity (AID 2283049); conditions: primary human coronary artery smooth muscle cells; actives raise or lower the signal;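 further: SAA protein level quantified by ELISA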
[18] = BSK_CASM3C_SRB: Viability Assessment in the BioMAP Diversity Plus: CASM3C Assay (AID 2283050); conditions: primary human coronary artery smooth muscle cells;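 further: total protein by SRB staining as cytotoxicity measure in parallel cultures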
[19] = read-out: Urokinase-type plasminogen activator receptor (uPAR), PLAUR (gene 5329); experiment: BSK_BE3C_uPAR: BioMAP Diversity Plus: BE3C Assay for Urokinase-type plasminogen activator receptor (uPAR) Biomarker Activity (AID 2283039); conditions: primary human bronchial epithelial cells; actives raise or lower the signal;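 further: uPAR protein level measured by ELISA on the cells; cells exposed to compound for one day before measurement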
Method in brief: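 Primary human bronchial epithelial cells were dosed with chemical and harvested 24 h later; uPAR was quantified by ELISA. Activity was fitted bidirectionally against DMSO as negative control and baseline.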

[20] = read-out: Tissue plasminogen activator (tPA), PLAT (gene 5327); experiment: BSK_BE3C_tPA: BioMAP Diversity Plus: BE3C Assay for Tissue plasminogen activator (tPA) Biomarker Activity (AID 2283041); conditions: primary human bronchial epithelial cells; actives raise or lower the signal;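 further: tPA level quantified by ELISA one day after compound addition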
Method in brief: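 Human primary bronchial epithelial cells were dosed with chemical and tPA biomarker levels measured by ELISA 24 hours later. Activity was fitted bidirectionally against DMSO as negative control and baseline.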

Measured: AC50

Cc1ccc(O)c(C(C)(C)C)c1
inactive: [1] | [6] | [7] | [10] | [12] | [13] | [17]
active: [2] 30.5 µM | [3] 30.5 µM | [4] 36.8 µM | [5] 35 µM | [8] 31.6 µM | [9] 10.6 µM | [11] 26.8 µM | [14] 33.4 µM | [15] 29.1 µM | [16] 33.2 µM | [18] 24.6 µM

O=C(O)C[C@H](O)C[C@H](O)/C=C/c1c(C2CC2)nc2ccccc2c1-c1ccc(F)cc1
active: [2] 0.028 µM | [8] 1.7 µM | [9] 0.0041 µM | [12] 0.0636 µM | [14] 0.0117 µM | [15] 0.129 µM
inactive: [1] | [3] | [4] | [5] | [6] | [7] | [19] | [10] | [11] | [13] | [16] | [17] | [18]

CC(C)Oc1ccccc1O
inactive: [1] | [2] | [3] | [4] | [5] | [6] | [7] | [8] | [19] | [9] | [10] | [11] | [12] | [13] | [14] | [15] | [16] | [17] | [18]

CCCCCCCCCC=O
active: [2] 20 µM | [4] 20 µM
inactive: [1] | [3] | [5] | [6] | [7] | [8] | [19] | [9] | [20] | [10] | [11] | [12] | [13] | [14] | [15] | [16] | [17] | [18]

CCn1c2ccccc2c2cc(N)ccc21
active: [2] 2.24 µM | [7] 3.97 µM | [12] 0.426 µM
inactive: [1] | [3] | [4] | [5] | [6] | [8] | [9] | [10] | [11] | [13] | [14] | [15] | [16] | [17] | [18]

CC1CCC(C(C)CS)CC1S (stereo not drawn)
inactive: [1] | [6] | [7] | [8] | [20]
active: [2] 20 µM | [3] 29.1 µM | [4] 30.7 µM | [5] 35.4 µM | [9] 33.5 µM | [10] 20 µM | [11] 35.8 µM | [12] 22.3 µM | [13] 20 µM | [14] 30.9 µM | [15] 29.6 µM | [16] 36.5 µM | [17] 20 µM | [18] 29.7 µM
